Inconclusive results are not listed. A number with no mark means an inactive call. The source made the active and inactive calls. Calls follow the shape of the dose curve; as a rule, active = well fitted inhibition curve with a large enough effect; inconclusive = small, poorly fitted or top-dose-only effect; inactive = no such curve, though single readings can be large or run the other way.

Results on 40 compounds are retold here after PubChem BioAssay (NCATS).
Potency is read from the fitted curve at half-maximal effect.

Protein phosphatase 1D (Homo sapiens), sequence (O15297 whole entry, looked up): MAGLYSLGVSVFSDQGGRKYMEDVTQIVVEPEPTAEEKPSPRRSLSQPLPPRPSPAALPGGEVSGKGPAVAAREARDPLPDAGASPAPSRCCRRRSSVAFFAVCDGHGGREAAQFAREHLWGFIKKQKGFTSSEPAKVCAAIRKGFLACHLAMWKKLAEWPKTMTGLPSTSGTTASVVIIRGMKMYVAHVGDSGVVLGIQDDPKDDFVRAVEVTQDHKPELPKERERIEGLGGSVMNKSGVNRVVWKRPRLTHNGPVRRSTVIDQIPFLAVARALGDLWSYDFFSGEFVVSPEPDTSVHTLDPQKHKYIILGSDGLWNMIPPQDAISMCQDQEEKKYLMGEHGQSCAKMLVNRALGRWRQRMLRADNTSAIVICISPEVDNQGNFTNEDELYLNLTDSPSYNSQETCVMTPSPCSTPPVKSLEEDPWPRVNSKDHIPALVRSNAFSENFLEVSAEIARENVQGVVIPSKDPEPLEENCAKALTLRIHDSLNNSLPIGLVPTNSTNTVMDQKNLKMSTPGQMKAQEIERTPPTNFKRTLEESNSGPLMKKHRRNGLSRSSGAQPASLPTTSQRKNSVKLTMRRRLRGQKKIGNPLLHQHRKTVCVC

For the assay, the target named is Protein phosphatase 1D (Homo sapiens) (UniProt O15297). In words: RapidFire Mass Spectrometry qHTS Assay for Modulators of WT P53-Induced Phosphatase 1 (WIP1) (AID 1347424). Particulars: WIP1 dephosphorylation of phosphopeptide, RapidFire MS; series mostly up to 63 µM; activity change, negative = inhibition: at the top concentration. An excerpt:
Assay Provider (PI): Nathan Coussens Ph. D.
National Center for Advancing Translational Sciences (NCATS), Rockville, MD
National Institute of Health (NIH), Bethesda, Maryland
WT P53-Induced Phosphatase 1 (WIP1) is a member of the magnesium-dependent serine/threonine protein phosphatase (PPM) family and is induced by P53 in response to DNA damage. In several human cancers, the WIP1 protein is overexpressed, which is generally associated with a worse prognosis. Although WIP1 is an attractive therapeutic target, no potent, selective, and bioactive small-molecule modulator with favorable pharmacokinetics has been reported. Phosphatase enzymes are among the most challenging targets for small molecules because of the difficulty of achieving both modulator selectivity and bioavailability. Another major obstacle has been the availability of robust and physiologically relevant phosphatase assays that are suitable for high-throughput screening.
Here, we describe two orthogonal biochemical WIP1 activity assays that utilize phosphopeptides from native WIP1 substrates. We optimized a RapidFire MS assay to quantify the enzymatically dephosphorylated peptide reaction product in a 384-well format. Additionally, a redshifted Rhodamine-PBP fluorescence assay was optimized in a 1,536-well format to enable real-time WIP1 activity measurements through the detection of the orthogonal reaction product, Pi. We validated these two optimized assays by quantitative high-throughput screening against the National Center for Advancing Translational Sciences (NCATS) Pharmaceutical Collection and used secondary assays to confirm and evaluate inhibitors identified in the primary screen.
SEQUENCE No. (e.g., 1, 2, 3, etc.); […] (e.g., Cells, Incubation, Reagent, etc.); VALUE; DESCRIPTION
1; Reagent; 50 uL; dispensed assay buffer: 0.1% formic acid in water (10 uL : 40 uL) solution in column 1
3; Library Compounds; 63 nL; library compounds in DMSO, columns 3-24
4; Control Compounds; 63 nL; DMSO in wells I-P, columns 1-2, GSK830371 (10 uM, final) in wells A-H, column 2
5; Time; 1 hr; incubation
6; Substrate; 2 uL; VEPPL-pS-QETFS (10 uM) in assay buffer, column 2-24
7; Time; 5 min; incubation
8; Reagent; 2 uL; 0.5% formic acid in water, columns 2-24
9; Reagent; 38 uL; VEPPL-S-QETF*S in 0.1% formic acid, columns 2-24
10; Detection; mass spec; RapidFire mass spectrometry
NOTES (numbers refer to sequence above)
1, 2, 6; dispensed reagent in White Nunc 384-well PP microplates (264573); assay buffer: 50 mM Tris-HCl pH 7.5, 30 mM MgCl2, 1 mM TCEP, 0.1 mM EGTA, 75 ug/mL BSA.
2, 6, 8, 9; Dispensed with BioRaptr (Beckman Coulter)
2, 6, 9; Final concentrations: 10 nM WIP1; 2 uM VEPPL-pS-QETFS; 1 uM VEFFL-S-QETF*S
3 & 4; Kalypsys Pintool transfer (Wako USA), Tip wash sequence: water, DMSO, methanol, 20 sec vacuum dry.
5 & 7; incubation at room temperature
10; RapidFire mass spectrometry read using the Agilent RapidFire 360 (Clausse, 2019)
Clausse V, et al. Physiologically relevant orthogonal assay for the discovery of small-molecule modulators of WIP1 […] in high-throughput screens. J Biol Chem. 2019, 294(46): 17654-17668. doi:10.1074/jbc.RA119.010201
(In qHTS, concentration-response curves come from the screen itself.)
For `Nc1ccc([As](=O)(O)O)cc1`, the “activity change, negative = inhibition” value was 1.96%.

For the compound `C[C@]12CC[C@H]3[C@@H](CCC4=CC(=O)CC[C@@H]43)[C@@H]1CC[C@@H]2OC(=O)CCc1ccco1`, the “activity change, negative = inhibition” value is -4.79%. As to `CCN(CCO)CCn1c(Cc2ccccc2)nc2c1c(=O)n(C)c(=O)n2C`, the “activity change, negative = inhibition” value was 2.45%. For `COc1c2c(cc3c1OCO3)CCN(C)C2`, the “activity change, negative = inhibition” value was 0.82%. For the compound `CN1C(=O)NC(=O)C(C)(C2=CCCCC2)C1=O` (stereo not given), the “activity change, negative = inhibition” value was 11.5%.

For the compound `C[C@]12CCC(=O)C=C1CC[C@@H]1[C@@H]2CC[C@]2(C)C(=O)CC[C@@H]12`, the “activity change, negative = inhibition” value is 12.9%.

As for `Nc1ccccc1C(=O)O`, the “activity change, negative = inhibition” value was 2.48%. As for `COc1cccc([C@@]2(O)CCCC[C@@H]2CN(C)C)c1`, the “activity change, negative = inhibition” value was -0.793%.

In the case of `CN1CC[C@]23c4c5ccc(O)c4O[C@H]2[C@@H](O)CC[C@H]3[C@H]1C5`, the “activity change, negative = inhibition” value was -18.5% [at 128 µM]. On the same count and under the same terms, the result for `C[C@]12CC[C@H]3[C@@H](CC[C@@]45O[C@H]4C(O)=C(C#N)C[C@]35C)[C@H]1CC[C@H]2O` reads -1.96%; that for `COc1cc(CC(C)N)cc(OC)c1OC` (stereo not given), -25.1% [at 128 µM]. The same measure, in the same setting: under `CCOP(=S)(OCC)Oc1ccc2c(C)c(Cl)c(=O)oc2c1` stands -16.1%. The same measure, in the same setting: the result for `COC1CC(=C(c2cccs2)c2cccs2)C[N+](C)(C)C1` (stereo not given) reads 2.41%; that for `Oc1ccc(Cl)cc1`, -4.44%. As for `C[C@]12Cc3cn[nH]c3C[C@@H]1CC[C@@H]1[C@@H]2CC[C@@]2(C)[C@H]1CC[C@]2(C)O`, the “activity change, negative = inhibition” value was -2.96%. As for `O=C1c2ccccc2C(=O)c2ccccc21`, the “activity change, negative = inhibition” value is -11% [at 26.6 µM].

For `COc1cccc2c1C(=O)c1c(O)c3c(c(O)c1C2=O)C[C@@](O)(C(=O)CO)CC3OC1CC(N2CCOC(OC)C2)C(O)C(C)O1` (stereo not given in full), the “activity change, negative = inhibition” value was -0.228%. In the case of `CCN[C@H](C)Cc1cccc(C(F)(F)F)c1`, the “activity change, negative = inhibition” value is -17.1% [at 128 µM]. Take `O=C(O)CCCc1ccc(N(CCCl)CCCl)cc1`: the “activity change, negative = inhibition” value is -7.03%. For the compound `CNCC(=O)c1ccc(O)c(O)c1`, the “activity change, negative = inhibition” value is -15.4%. As to `CCN[C@@H](C)Cc1ccccc1`, the “activity change, negative = inhibition” value was -4.48% [at 128 µM]. As to `C=CCN1C[C@H](C)N([C@H](c2ccc(C(=O)N(CC)CC)cc2)c2cccc(OC)c2)C[C@H]1C`, the “activity change, negative = inhibition” value was 14.4%. Same read-out and setting: under `CC(C)c1cccc(C(C)C)c1O` stands -3.17%. As for `CC(C)(C)NCC(O)c1ccccc1Cl` (stereo not given), the “activity change, negative = inhibition” value was 0.446%. Consider `C[C@@H]1CC2=CC(=O)CC[C@@H]2[C@H]2CC[C@@]3(C)[C@@H](CC[C@]3(C)O)[C@@H]21`, for which the “activity change, negative = inhibition” value was 4.26%. Same read-out and setting: the result for `O=C1CN=C(c2ccccc2)c2cc([N+](=O)[O-])ccc2N1` reads -7.06%; that for `C#CC(O)(C=CCl)CC` (stereo not given), -1.72%; that for `O=c1[nH]oc2c1CCNC2`, -5.95%. The same measure, in the same setting: the result for `COP(=S)(OC)SCN1C(=O)c2ccccc2C1=O` reads -4%; that for `CC(C)N(CCC(C(N)=O)(c1ccccc1)c1ccccn1)C(C)C` (stereo not given), 5.79%. As to `O=C(Nc1ccc(Br)cc1)c1cc(Br)cc(Br)c1O`, the Potency is 3.16 µM (active). In the case of `C[C@]12CCC(=O)C=C1CC[C@@H]1[C@@H]2CC[C@@]2(C)[C@H]1CC[C@]2(C)O`, the “activity change, negative = inhibition” value was -2.5%.

As for `NC(=O)CS(=O)C(c1ccccc1)c1ccccc1` (stereo not given), the “activity change, negative = inhibition” value is 13.5%. With `CCc1cc2c(s1)-n1c(C)nnc1CN=C2c1ccccc1Cl`, the “activity change, negative = inhibition” value is 21.7%. Same read-out and setting: under `C=CCC1([C@H](C)CCC)C(=O)NC(=O)NC1=O` stands -2.76% [at 128 µM].

On to `O=C1OC(CCN2CCCCC2)OC1(c1ccccc1)c1ccccc1` (stereo not given), for which the “activity change, negative = inhibition” value is -7.71%. In the case of `NC1=NC(=O)C(c2ccccc2)O1` (stereo not given), the “activity change, negative = inhibition” value is 0.393%. For `C#C[C@]1(O)CC[C@H]2[C@@H]3CCC4=CC(=O)CC[C@]4(C)[C@H]3CC[C@@]21C`, the “activity change, negative = inhibition” value is -1.2%. Consider `CCC1(c2ccccc2)C(=O)N(COC)C(=O)N(COC)C1=O`, for which the “activity change, negative = inhibition” value was 5.17%. On the same count and under the same terms, the result for `C[C@]12CC[C@@H]3c4ccc(OC(=O)N(CCCl)CCCl)cc4CC[C@H]3[C@@H]1CC[C@@H]2O` reads -2.89%.
